Laboratory results as given in PubChem BioAssay (NCATS).
Results filed as inconclusive are left out. Calls of active or inactive are those of the source. The call rests on the fitted dose curve; in most records, active means well fitted cell-killing curve with a large enough effect; inconclusive means small, poorly fitted or top-dose-only effect, or effect the other way; inactive means flat fitted curve, though single readings scatter. Where a SMILES comes first, the peptide text is derived from it. [ ]: non-standard residue; d: D form. ξ: configuration not given here. ξPhe(βξ-Me) = CC(c1ccccc1)C(N)C(=O)O; GABA = NCCCC(=O)O

Experiments:
Assay in all cases: Primary qHTS to identify gynecologic anti-cancer compounds using libraries of approved drugs and bioactive compounds (AID 1345084); further: nearly all actives have a fitted effect of over 55% in size
Conditions in all cases: Gynecologic cancer cell panel viability, ATPlite luminescence, 48 h; series mostly up to 57.5 µM
C33A = tested on: C33A
Method in brief: (§1)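 Cytotoxicity screen measuring ATP content by luciferase luminescence. Each compound is applied at five concentrations for 48 h at 37 C with 5% CO2.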

CAOV3 = tested on: CAOV3
Method in brief: as §1

CASKI = tested on: CASKI
Method in brief: as §1
On the % scale 0 is the no-effect control and ±100 the full control effect.

CC1=C2C(=O)O[C@@H](c3ccoc3)[C@]2(C)CCC1
inactive: Potency (C33A) | Potency (CAOV3) | Potency (CASKI)

O=C1CC(c2ccc([N+](=O)[O-])cc2)=NN1c1ccccc1
inactive: Potency (C33A) | Potency (CAOV3) | Potency (CASKI)

CN1C(=O)c2ccccc2-n2c(nc3ccccc3c2=O)/C1=C/c1ccccc1
inactive: Potency (C33A) | Potency (CAOV3) | Potency (CASKI)

COc1ncc(-c2ccc3c(Nc4cc(Oc5cc(F)cc(F)c5)cc(C(=O)O)c4)c(S(=O)(=O)NC4CC4)cnc3c2)c(OC)n1
inactive: Potency (C33A) | Potency (CAOV3) | Potency (CASKI)

O=C(O)C[C@@H](NC(=O)c1cc(-c2ccc(-c3ccncc3)cc2)cs1)c1ccccc1
inactive: Potency (C33A) | Potency (CAOV3) | Potency (CASKI)

CC(C)CC1NC(=O)C(C(C)c2ccccc2)NC(=O)C(C(C)C)NC(=O)C(C)NC(=O)CCCNC(=O)C(Cc2c[nH]c3ccccc23)NC(=O)C(C)NC1=O (stereo not drawn) (cyclo([GABA]AV[ξPhe(βξ-Me)]LAW); configuration not given here)
inactive: Potency (C33A) | Potency (CAOV3) | Potency (CASKI)

COc1cccc(-n2nc(C(=O)O)cc2-c2ccc(C3CCCCC3)c(Cl)c2)c1
inactive: Potency (C33A) | Potency (CAOV3) | Potency (CASKI)

CC1(C)C(O)CCC2(C)C1C(O)C=C1COC(=O)C12O (stereo not given)
inactive: Potency (C33A) | Potency (CAOV3) | Potency (CASKI)

CC1=C2C=C(CO)C(CO)CCC2(C)CCC1=O (stereo not given)
inactive: Potency (C33A) | Potency (CAOV3) | Potency (CASKI)

CCCCCCc1cccc(NC(=O)[C@H](N)CCP(=O)(O)O)c1
inactive: activity change, negative = cytotoxicity (C33A) 10.1% [at 11.6 µM] | activity change, negative = cytotoxicity (CAOV3) 5.39% [at 11.6 µM] | activity change, negative = cytotoxicity (CASKI) 0.791% [at 11.6 µM]

C=C1CC23CC1(O)CCC2C1=CC2OC(=O)C(C)(C2O)C1C3C(=O)O (stereo not given)
inactive: Potency (C33A) | Potency (CAOV3) | Potency (CASKI)

CC(C)CNC(=O)/C=C/CCCCc1ccc2c(c1)OCO2
inactive: Potency (C33A) | Potency (CAOV3) | Potency (CASKI)

C=C(C)C(C)C1OC23CC4(CO2)C(CCC2C5(C)CCC(OC6OCC(O)C(OC7OC(CO)C(O)C(OC8OCC(O)C(O)C8O)C7O)C6OC6OC(CO)C(O)C6O)C(C)(C)C5CCC24C)C3C(C)(O)C1OC(C)=O (stereo not given)
inactive: activity change, negative = cytotoxicity (C33A) 2.75% [at 11.6 µM] | activity change, negative = cytotoxicity (CAOV3) 4.55% [at 11.6 µM] | activity change, negative = cytotoxicity (CASKI) 5.79% [at 11.6 µM]

C[C@@H](OC(=O)/C=C/c1ccc(O)cc1)C1=C[C@]2(C=C[C@@H]3C(C(=O)O)=CO[C@@H](O[C@@H]4O[C@H](CO[C@@H]5O[C@H](CO)[C@@H](O)[C@H](O)[C@H]5O)[C@@H](O)[C@H](O)[C@H]4O)[C@@H]32)OC1=O
inactive: Potency (C33A) | Potency (CAOV3) | Potency (CASKI)

CC(c1c[nH]c2ccccc12)C(O)C(=O)O (stereo not given)
inactive: Potency (C33A) | Potency (CAOV3) | Potency (CASKI)

OCC1OC(Oc2cc(O)c3c(c2)OC(c2ccc(O)cc2)C(O)C3)C(O)C1O (stereo not given)
inactive: Potency (C33A) | Potency (CAOV3) | Potency (CASKI)

COc1ccc(C2=CC(=O)OC2Cc2ccc(O)cc2)c(O)c1 (stereo not given)
inactive: Potency (C33A) | Potency (CAOV3) | Potency (CASKI)

CC1NC(=O)C(Cc2c[nH]c3ccccc23)NC1=O (stereo not given)
inactive: Potency (C33A) | Potency (CAOV3) | Potency (CASKI)

CC(C)CC(=O)O[C@@H]1OC=C(CO[C@@H]2O[C@H](CO[C@@H]3O[C@H](CO)[C@@H](O)[C@H](O)[C@H]3O)[C@@H](O)[C@H](O)[C@H]2O)[C@H]2C[C@H](O)[C@@H](CO)[C@@H]12
inactive: Potency (C33A) | Potency (CAOV3) | Potency (CASKI)

COc1c2c(c(C)c3c1C(=O)OC3)O[C@@]1(C)C[C@@H](O)[C@]34O[C@](OC)(CC[C@]3(C)[C@H]1C2)OC4(C)C
inactive: Potency (C33A) | Potency (CAOV3) | Potency (CASKI)

CC(=O)N1c2ccccc2C2(O)CC3C(=O)NC(CC(C)C)C(=O)N3C12 (stereo not given)
inactive: Potency (C33A) | Potency (CAOV3) | Potency (CASKI)

C[C@@H]1C[C@H]2[C@@H]3CCC4=CC(=O)C=C[C@]4(C)[C@@]3(F)[C@@H](O)C[C@]2(C)[C@@]1(O)C(=O)COP(=O)(O)O
inactive: Potency (C33A) | Potency (CAOV3) | Potency (CASKI)

C=C1CC2[C@]3(C)C(=C(O)C(=O)[C@@]2(C)[C@]2(C(=O)OC)C(=O)C(C)OC(=O)[C@@]12C)C(C)(C)C(=O)CC3O (stereo not given in full)
inactive: Potency (C33A) | Potency (CAOV3) | Potency (CASKI)

CC(=O)O[C@@H]1C[C@@]23C[C@@]24CC[C@H](OC2OC[C@@H](O)[C@H](O)[C@H]2O)C(C)(C)[C@@H]4CC[C@H]3[C@]2(C)CC3OC4(C[C@@H](C)C3[C@@]12C)OCC1(C)OC14 (stereo not given in full)
inactive: Potency (C33A) | Potency (CAOV3) | Potency (CASKI)

CC(=O)O[C@H]1[C@H](Oc2ccccc2COC(=O)C2(O)C=CCCC2=O)O[C@H](CO)[C@@H](O)[C@@H]1O (stereo not given in full)
inactive: Potency (C33A) | Potency (CAOV3) | Potency (CASKI)

CC1=CC(=O)OC(C)(CC(C)(O)C(=O)O)C1 (stereo not given)
inactive: Potency (C33A) | Potency (CAOV3) | Potency (CASKI)

COc1c(C(CC(C)C)OC(C)=O)ccc(Oc2c(O)cc(C)cc2/C=C/C(C)=O)c1C(=O)O (stereo not given)
inactive: Potency (C33A) | Potency (CAOV3) | Potency (CASKI)

C=C[C@H]1[C@H](O[C@@H]2O[C@H](CO)[C@@H](O)[C@H](O)[C@H]2O)OC=C(C(=O)OC)[C@H]1C[C@@H]1N[C@H](C(=O)O)Cc2c1[nH]c1ccccc21
inactive: Potency (C33A) | Potency (CAOV3) | Potency (CASKI)

Oc1ccc([C@H]2COc3cc(O)ccc3C2)cc1
inactive: Potency (C33A) | Potency (CAOV3) | Potency (CASKI)

COC(=O)C1=CO[C@@H](O[C@@H]2O[C@H](CO)[C@@H](O)[C@H](O)[C@H]2O)[C@@H]2[C@@H](C)[C@@H](O)C[C@H]12
inactive: Potency (C33A) | Potency (CAOV3) | Potency (CASKI)

O=C(O)Cc1nn(Cc2nc3cc(C(F)(F)F)ccc3s2)c(=O)c2nccnc12
inactive: Potency (C33A) | Potency (CAOV3) | Potency (CASKI)

CC1(C)CC[C@]2(C(=O)O)CC[C@]3(C)C(=CCC4[C@@]5(C)C[C@H](O)[C@H](O[C@@H]6OC[C@H](O)[C@H](O)[C@H]6O)[C@@](C)(CO)C5CC[C@]43C)[C@@H]2C1 (stereo not given in full)
inactive: Potency (C33A) | Potency (CAOV3) | Potency (CASKI)

CCCCS(=O)(=O)Nc1ncnc(OCCOc2ncc(Br)cn2)c1-c1ccc(Br)cc1
inactive: Potency (C33A) | Potency (CAOV3) | Potency (CASKI)

CC1(C)CC[C@]2(C(=O)O)CC[C@]3(C)C(=CCC4[C@@]5(C)CCC(O[C@@H]6OC[C@H](O)[C@H](O)[C@H]6O[C@@H]6O[C@H](CO)[C@@H](O)[C@H](O)[C@H]6O)[C@@](C)(CO)C5CC[C@]43C)[C@@H]2C1 (stereo not given in full)
inactive: Potency (C33A) | Potency (CAOV3) | Potency (CASKI)

C=CC1(C)CC(OC(=O)C(=C)C(O)COC(C)=O)C(C(=C)C(=O)OC)C(O)C1C(=C)CO (stereo not given)
inactive: Potency (C33A) | Potency (CAOV3) | Potency (CASKI)

CC1(C)O[C@@]2(C)CC[C@@H]1C[C@@H]2OC1OC(CO)C(O)C(O)C1O (stereo not given in full)
inactive: Potency (C33A) | Potency (CAOV3) | Potency (CASKI)

COC1=CC(=O)O[C@@H](CCc2ccccc2)[C@@H]1O
inactive: Potency (C33A) | Potency (CAOV3) | Potency (CASKI)

CC(=O)c1c(O)cc2c(c1C)C(=O)CC(O)C2 (stereo not given)
inactive: Potency (C33A) | Potency (CAOV3) | Potency (CASKI)

NC(=O)c1cccc(-c2cc(O)cc(OC(=O)NC3CCCCC3)c2)c1
inactive: Potency (C33A) | Potency (CAOV3) | Potency (CASKI)

C[C@@H]1O[C@@H](O[C@H]2[C@H](O)[C@@H](C(=O)O)O[C@@H](O[C@H]3CC[C@@]4(C)C(CC[C@]5(C)C4CC=C4C6CC(C)(C)CC[C@]6(C(=O)O)CC[C@]45C)C3(C)C)[C@@H]2O[C@@H]2O[C@H](CO)[C@@H](O)[C@H](O)[C@H]2O)[C@H](O)[C@H](O)[C@H]1O (stereo not given in full)
inactive: activity change, negative = cytotoxicity (C33A) 0.0448% [at 11.6 µM] | activity change, negative = cytotoxicity (CAOV3) 1.71% [at 11.6 µM] | activity change, negative = cytotoxicity (CASKI) -2.17% [at 11.6 µM]

C[C@@H]1O[C@@H](O[C@H]2[C@H](O[C@H]3CO[C@@H](O[C@H]4CC[C@@]5(C)C(CC[C@]6(C)C5CC[C@]57OC[C@@]8(CC[C@](C)(CO)CC85)[C@H](O)C[C@]76C)C4(C)C)[C@H](O[C@@H]4O[C@H](CO)[C@@H](O)[C@H](O)[C@H]4O)[C@H]3O)O[C@H](CO)[C@@H](O)[C@@H]2O)[C@H](O)[C@H](O)[C@H]1O (stereo not given in full)
inactive: activity change, negative = cytotoxicity (C33A) -5.68% [at 11.6 µM] | activity change, negative = cytotoxicity (CAOV3) -8.26% [at 11.6 µM] | activity change, negative = cytotoxicity (CASKI) -2.01% [at 11.6 µM]

OC[C@H]1O[C@@H](n2cnc3c2NC=NC[C@H]3O)C[C@@H]1O
inactive: Potency (C33A) | Potency (CAOV3) | Potency (CASKI)

CC[C@H]1OC(=O)[C@H](C)[C@@H](O[C@H]2C[C@@](C)(OC)[C@@H](O)[C@H](C)O2)[C@H](C)[C@@H](O[C@@H]2O[C@H](C)C[C@H](N(C)C)[C@H]2O)[C@@](C)(O)C[C@@H](C)[C@@H]2N[C@@H](COCCOC)OC([C@H]2C)[C@]1(C)O
inactive: Potency (C33A) | Potency (CAOV3) | Potency (CASKI)

C[C@H]1[C@H](C)CC[C@]2(C(=O)O)CC[C@]3(C)C(=CC[C@@H]4[C@@]5(C)C[C@@H](O)[C@H](O)[C@@](C)(CO)[C@@H]5CC[C@]43C)[C@H]12
inactive: Potency (C33A) | Potency (CAOV3) | Potency (CASKI)

CC1(C)CC2C3=CCC4C5(C)CCC(OC6OC(C(=O)O)C(O)C(O)C6OC6OC(CO)C(O)C(O)C6OC6OC(CO)C(O)C(O)C6O)C(C)(CO)C5CCC4(C)C3(C)CCC2(C)C(OC2OCC(O)C(OC3OC(CO)C(O)C(O)C3O)C2O)C1O (stereo not given)
inactive: activity change, negative = cytotoxicity (C33A) 8.44% [at 6.55 µM] | activity change, negative = cytotoxicity (CAOV3) 13.1% [at 6.55 µM] | activity change, negative = cytotoxicity (CASKI) 6.12% [at 6.55 µM]

CC1(C)C(=O)N2c3ccccc3[C@]3(CC(n4cnc5ccccc5c4=O)C(=O)O3)[C@H]2N1O (stereo not given in full)
inactive: Potency (C33A) | Potency (CAOV3) | Potency (CASKI)

O=C(O)c1n[nH]c2c1C[C@H]1C[C@@H]21
inactive: Potency (C33A) | Potency (CAOV3) | Potency (CASKI)

COc1cc(C(O)C(CO)Oc2ccc(CCCO[C@@H]3O[C@@H](C)[C@H](O)[C@@H](O)[C@H]3O)cc2OC)ccc1O (stereo not given in full)
inactive: Potency (C33A) | Potency (CAOV3) | Potency (CASKI)

O=C(c1ccc(NS(=O)(=O)c2cccc3cccnc23)cc1)N1CCN(CC2CC2)CC1
inactive: Potency (C33A) | Potency (CAOV3) | Potency (CASKI)

COC(=O)[C@@]1(C)CC[C@]2(C(=O)O[C@@H]3O[C@H](CO)[C@@H](O)[C@H](O)[C@H]3O)CC[C@]3(C)C(=CCC4[C@@]5(C)CC[C@H](O[C@@H]6O[C@H](C(=O)O)[C@@H](O)[C@H](O)[C@H]6O)C(C)(C)C5CC[C@]43C)[C@@H]2C1 (stereo not given in full)
inactive: activity change, negative = cytotoxicity (C33A) -14.8% [at 11.6 µM] | activity change, negative = cytotoxicity (CAOV3) -1.21% [at 11.6 µM] | activity change, negative = cytotoxicity (CASKI) -4.58% [at 11.6 µM]
